The campaign covered roughly 290,000 compounds. About 2,200 (0.76%) were called active. For the sample, actives were picked, then their nearest neighbours and some compounds at random. Values without a mark were called inactive. No stated cut-off is given here; in the data, active means inhibition above about 30%; inconclusive means no clear call, values can overlap the other calls; inactive means below that.
What follows are compounds tested against Protein RecA (Mycobacterium tuberculosis (strain ATCC 25618 / H37Rv)) (UniProt P9WHJ3) (assay: Mtb RecA intein splicing inhibitors, primary screen, biochemical, fluorescence, HTS (AID 2221;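 further: 0% = vehicle wells and 100% = reference inhibitor control wells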)). Settings: cell-free RecA intein splicing, hits give high values, concentration not given here.
Chain of Protein RecA (Mycobacterium tuberculosis (strain ATCC 25618 / H37Rv)) (P9WHJ3 whole entry, looked up): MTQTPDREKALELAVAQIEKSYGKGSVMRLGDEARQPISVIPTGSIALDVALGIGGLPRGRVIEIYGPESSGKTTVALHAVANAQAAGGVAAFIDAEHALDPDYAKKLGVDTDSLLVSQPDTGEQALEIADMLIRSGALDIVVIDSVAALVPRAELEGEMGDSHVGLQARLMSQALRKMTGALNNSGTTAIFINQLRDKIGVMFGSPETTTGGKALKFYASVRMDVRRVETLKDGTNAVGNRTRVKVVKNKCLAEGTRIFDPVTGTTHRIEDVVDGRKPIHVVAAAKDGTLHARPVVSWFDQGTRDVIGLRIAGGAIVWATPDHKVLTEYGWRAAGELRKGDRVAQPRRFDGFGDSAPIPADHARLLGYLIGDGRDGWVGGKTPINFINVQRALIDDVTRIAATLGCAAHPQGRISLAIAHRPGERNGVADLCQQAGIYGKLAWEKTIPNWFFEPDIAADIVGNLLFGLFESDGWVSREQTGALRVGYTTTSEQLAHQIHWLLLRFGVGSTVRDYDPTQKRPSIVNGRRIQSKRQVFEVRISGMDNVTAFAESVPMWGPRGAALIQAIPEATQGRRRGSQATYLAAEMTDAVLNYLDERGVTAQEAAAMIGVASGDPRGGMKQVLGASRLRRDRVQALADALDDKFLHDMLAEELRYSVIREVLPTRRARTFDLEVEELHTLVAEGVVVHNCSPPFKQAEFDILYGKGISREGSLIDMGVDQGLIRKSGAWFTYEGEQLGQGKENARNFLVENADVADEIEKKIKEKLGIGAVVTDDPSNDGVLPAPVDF

Row | SMILES | inhibition
1 | Cc1ccc(S(=O)(=O)N(Cc2cccc([N+](=O)[O-])c2)C(=O)N2CCN(C)CC2)cc1 | 1.46%
2 | Cc1noc(C)c1C(=O)N1CCOCC1 | 1.19%
3 | CCCOc1ccc(/C=N/NC(=O)C2CC2)c(OCCC)c1 | -1.61%
4 | Cc1cccc(C)c1NC(=S)N(Cc1cccnc1)Cc1ccccc1Cl | 2.64%
5 | CCCNC(=O)CSc1nc(Cc2ccccc2)nc2ccccc12 | 15.4%
6 | Cc1ccccc1C(CC(=O)c1cccs1)C(C#N)C#N (stereo unspecified) | 63.2% (active)
7 | CCSc1ncc(Cl)c(C(=O)Nc2cc(C)ccc2C)n1 | -2.65%
8 | O=C(Oc1ccc(Br)cc1C(=S)N1CCOCC1)c1cccc([N+](=O)[O-])c1 | 32.3% (active)
9 | Cc1nnc(NC(=O)CCCOc2ccccc2)s1 | -1.92%
10 | O=C(CN(C(=O)c1csnn1)c1cccc(Cl)c1)NC1CCCC1 | -3.49%
11 | COc1ccc(/C=C2/C(=O)OCc3cc(OC)c(OC)cc32)c(OC)c1 | -0.742%
12 | COc1cccc(CNC(=O)C2CCCN(c3ncnc4c3nc3n4CCCCC3)C2)c1 (stereo unspecified) | 3.28%
13 | Oc1c(Cl)cc(Cl)c(Cl)c1Cc1c(O)c(Cl)cc(Cl)c1Cl | 43.2% (active)
14 | Cc1nnc(NC(=O)C(c2ccccc2)c2ccccc2)s1 | 1.12%
15 | O=C(O)c1cccc(S(=O)(=O)Nc2ccc(O)cc2Sc2nc3ccccc3s2)c1 | -3.82%
16 | COCCNC(=O)COc1ccc(N(C)S(=O)(=O)c2ccc3ccccc3c2)cc1 | 2.67%
17 | COc1ccc(-c2cc(C(F)(F)F)nc(S(C)(=O)=O)n2)cc1OC | 42% (active)
18 | C[C@H](C(=O)CC(=O)OC(C)(C)C)[C@H](O)c1ccc(C(F)(F)F)cc1 | 0.927%
19 | COC(=O)c1nc(NC(=O)c2ccc(C(C)(C)C)cc2)n[nH]1 | 32.8% (active)
20 | O=C(O)CSc1c2c(nc3cc(C(=O)Nc4cccc(C(F)(F)F)c4)ccc13)CCCC2 | 45.1% (active)
21 | CCOc1ccc(C2NC(=S)NC3=C2CCc2ccccc23)cc1 (stereo unspecified) | 15%
22 | COc1ccc(/C=C2/C(=O)N(c3ccccc3)N=C2C)c(OC)c1 | 70% (active)
23 | COc1ccc(C(=O)NC2CC(C)(C)Cc3c2cnn3-c2ccccc2C)o1 (stereo unspecified) | 3.96%
24 | O=C(c1nnc(-c2ccc(Cl)cc2)o1)C1CCCC1 | -10.3%

Row | SMILES | inhibition
25 | CC(Oc1cc2oc(=O)c3c(c2cc1Cl)CCCC3)C(=O)NCc1ccncc1 (stereo unspecified) | 0.148%
26 | Cc1nn(CC(=O)NC2CCCCC2)c(=O)c2cccn12 | -1.92%
27 | CCn1c(=N)n(CC(=O)c2cccc(OC)c2)c2ccccc21 | 5.77%
28 | Cc1oc2cc([N+](=O)[O-])c(O)c([N+](=O)[O-])c2c1C(=O)c1ccc(Br)cc1 | 41.5% (active)
29 | CCOc1ccc(NC(=O)c2nc(SCC)ncc2Cl)cc1 | -3.31%
30 | CN(C)c1ccc(/C=C2\NC(=S)N(Cc3ccccc3)C2=O)cc1 | -1.92%
31 | ClC1(Cl)CC1CSc1ncn[nH]1 (stereo unspecified) | -0.379%
32 | Brc1ccc(-c2n(-c3ccccn3)c3ccccc3[n+]2-c2ccccn2)cc1 | 6.87%
33 | CCOC(=O)C1Cn2c(nc3c(c2=O)C(C)(CC)Cc2ccccc2-3)S1 (stereo unspecified) | -3.72%
34 | Cc1nn(C)cc1/C=C1\CCC/C(=C\c2cn(C)nc2C)C1=O | 1.91%
35 | COc1ccccc1-n1nnnc1S(=O)(=O)Cc1ccc(Cl)cc1 | 81.5% (active)
36 | CC1=NN(c2ccc(Cl)c(C(=O)O)c2)C(=O)/C1=C/c1ccc(-c2ccccc2[N+](=O)[O-])o1 | 7.48%
37 | O=C1/C(=C\c2ccc3c(c2)OCO3)N2CCC1CC2 | -0.267%
38 | CCCCCCNS(=O)(=O)c1ccccc1Br | 8.15%
39 | Cc1ccc(N(Cc2cc3ccccc3[nH]c2=O)C(=O)c2cccs2)cc1 | 0.4%
40 | O=C(O)c1cccc(N2C(=O)Nc3ccccc3N2O)c1 | -5.4%
41 | COc1ccccc1CN1CCCC(N2CCN(c3ccc(F)cc3)CC2)C1 (stereo unspecified) | 1.51%
42 | CCOC(=O)C(CC)Sc1ncnc2c1nnn2-c1ccc(F)cc1 (stereo unspecified) | 36.6% (active)
43 | COc1cc(C(F)(F)F)nc2c(Br)c(C(C)(C)C)nn12 | 0.549%
44 | Cc1n[nH]c(C)c1S(=O)(=O)N1CCCC(C(=O)Nc2ccc(Br)cc2)C1 (stereo unspecified) | -13.2%
45 | CCCC/C(C)=N/NC(=O)NC1CCCCC1 | -5.59%
46 | O=C(Cc1c[nH]c2ccccc12)OCCOC(=O)Cc1c[nH]c2ccccc12 | 1.52%
47 | CCOc1ccc(-n2c(SCC(N)=O)nnc2-c2ccco2)cc1 | 1.21%
48 | O=C(O)/C=C/C(=O)Nc1ccc(F)cc1F | 0.519%

Row | SMILES | inhibition
49 | O=C(c1cccnc1)N1CCN(S(=O)(=O)c2cccs2)CC1 | -1.81%
50 | Cn1c(=O)c2sccc2n(Cc2ccc(Br)cc2)c1=O | 1.32%
51 | Cc1cc(C)n2nc(SCC(N)=O)nc2n1 | -1.48%
52 | O=C(Nc1ccccc1-c1nnn(CC(=O)N2CCN(c3ccccc3)CC2)n1)c1cccs1 | 0.619%
53 | CC(C)CC(=O)Nc1nnc(S(=O)(=O)N(C)c2ccc(Cl)cc2)s1 | -1.1%
54 | COc1cccc(/C=N/Nc2ncc(C(F)(F)F)cc2Cl)c1O | -2.37%
55 | COC(=O)c1sc(-c2ccc(C(C)(C)C)cc2)cc1NC(=O)/C=C/C(=O)O | 88.1% (active)
56 | Cc1ccc(SCCSc2ncccn2)cc1 | -1.76%
57 | COc1cc(/C(=C/c2ccccc2)c2ccccc2)c2c(c1)oc1ccccc12 | -0.274%
58 | O=C(Oc1ccccc1C(=S)N1CCCCC1)c1cc([N+](=O)[O-])cc([N+](=O)[O-])c1 | 28.1%
59 | CN1CCc2nc(SC(C(=O)O)c3ccccc3)c(C#N)c(-c3cccs3)c2C1 (stereo unspecified) | 34.8% (active)
60 | CCN(C(=O)CSc1nnc(-c2ccc(OC(F)F)cc2)n1N)C1CCS(=O)(=O)C1 (stereo unspecified) | -2.58%
61 | CCc1cccc2c3c([nH]c12)C(CC)(CC(=O)O)OCC3 (stereo unspecified) | -3.9%
62 | O=C1C(=O)N(CC2COc3ccccc3O2)c2ccccc21 (stereo unspecified) | 6.05%
63 | COC(=O)c1nc(NC(=O)c2ccc(F)cc2)n[nH]1 | 22.9%
64 | COc1ccc(CN(C)C(=O)CC(c2ccccc2)c2ccccc2)cc1 | 12%
65 | COc1ccc(NC(=O)c2cnc(NS(=O)(=O)c3ccccc3)nc2)cc1 | 0.334%
66 | Cc1cc(Nc2cccc(C)c2C)n2ncnc2n1 | 0.489%
67 | CCOC(=O)c1sc(NC(=O)CCN2CCOCC2)c(C(=O)OCC)c1C | 2.17%
68 | CC1CCC(NC(=O)C2c3ccccc3C(=O)N2Cc2ccc3c(c2)OCO3)CC1 (stereo unspecified) | -1.41%
69 | Cc1cc(Cl)nc(NC(=O)Nc2cccc(Cl)c2)n1 | -0.873%
70 | Cc1nc2ccccc2nc1N/N=C/c1ccc(O)cc1O | 32% (active)
71 | Cc1cccc(CS(=O)(=O)c2ncc(Cl)c(C(=O)Nc3ccc(F)cc3)n2)c1 | 31.6% (active)
72 | CC(=O)N1CC(=O)N(CC(=O)Nc2ccc(Br)cc2)C1=S | -3.4%

Row | SMILES | inhibition
73 | O=C(O)C1CCCN(CCC=C(c2ccccc2)c2ccccc2)C1 (stereo unspecified) | -1.43%
74 | CC1(N2CCOCC2)CC2(O)C(=[N+]1[O-])CCc1nonc12 (stereo unspecified) | 59.8% (active)
75 | O=C(Cc1ccccc1F)NC1CCSc2ccccc21 (stereo unspecified) | -0.276%
76 | CSc1ncc(Cl)c(C(=O)Nc2cc(C)ccc2C)n1 | -0.95%
77 | O=S(=O)(Nc1n[nH]c(C(F)(F)F)n1)c1ccccc1 | -1.49%
78 | CC(=O)N1CCN(C(=O)C2(NC(=O)Nc3ccc(C)cc3)CCCCC2)CC1 | -0.697%
79 | Nc1nc(-c2ccccc2)cc(-c2ccccc2)n1 | 6.87%
80 | C=CCOC(=O)C1=C(C)OC(N)=C(C#N)C1c1ccc(F)cc1 (stereo unspecified) | 5.83%
81 | Cc1nn(Cc2ccccc2)c2c1C(c1ccccc1)C(C#N)=C(N)O2 (stereo unspecified) | 66.3% (active)
82 | O=C(Cc1cc(=O)[nH][nH]1)N/N=C/c1ccccc1[N+](=O)[O-] | 86.9% (active)
83 | CSCC[C@H](NC(=O)N1CCn2c1nc1ccccc12)C(=O)NC1CCCCC1 | 0.784%
84 | C[C@H](NC(=O)C1CCN(S(=O)(=O)c2ccccc2)CC1)C(=O)NCc1ccccc1 | 1.64%
85 | CC(C)C(C)NC(=O)COc1nc2ccccc2nc1N(C)C1CCCCC1 (stereo unspecified) | -2.05%
86 | CSc1ccccc1NC(=O)C(C)N1C(=O)c2ccccc2S1(=O)=O (stereo unspecified) | 1.38%
87 | Cc1cc(C)nc(Nc2cc([N+](=O)[O-])ccc2C)n1 | -2.26%
88 | CCOc1ccccc1Nc1ccc2nonc2c1[N+](=O)[O-] | 2.95%
89 | CC(NC(=O)c1ccco1)c1ccc2c(c1)OCO2 (stereo unspecified) | -3.46%
90 | COc1ccc(C2C(C#N)=C(N)Oc3n[nH]c(C)c32)cc1CN1CCN(c2ccc(F)cc2)CC1 (stereo unspecified) | 49.8% (active)
91 | CCc1cccc(C)c1NC(=O)COC(=O)CNC(=O)c1cccs1 | -3.74%
92 | CCCc1cc(=O)oc2c(C)c(OCC(=O)Nc3ccccn3)ccc12 | 0.212%
93 | Cc1cccc(NC(=S)Nc2ccc3cn[nH]c3c2)c1 | 3.44%
94 | O=S(=O)(c1cnccc1N1CCN(/N=C/c2ccc(Br)cc2)CC1)N1CCCCC1 | -5.35%
95 | O=C(CCC(=O)N/N=C/c1ccc(Br)o1)N/N=C/c1ccc(Br)o1 | -0.217%
96 | NC(=O)C1CCN(C(=O)c2ccc(-c3ccccc3)cc2)CC1 | -3.02%
